Screens: PubChem, National Center for Advancing Translational Sciences (NCATS)
IMPase inh: membrane-permeable compound that blocks inositol monophosphatase; P97697; CHO-M1 cells, IP1 accumulation, HTRF TR-FRET ratio; inhibition (IP1 accumulation), % at 46.1 µM; 120,000 tested, under 10 active; AID 901; active means well fitted curve in the direction sought with a large enough effect in the signal ratio, not every such curve was filed as active; inconclusive means small, poorly fitted or top-dose-only effect, or a change in a side signal; inactive means no such curve, though single readings can be large or run the other way; the % refers to the signal ratio;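 further: cells stimulated with carbachol in lithium chloride buffer; plate controls were DMSO basal wells for no effect and reference inhibitor wells for full effect; higher means more IMPase inhibition seen as more IP1 and lower FRET ratio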
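Seeded CHO-M1 cells were dosed with compound at up to 46 uM, stimulated with carbachol for 30 min, then lysed in IP-One detection reagents. Higher IP1 lowers the TR-FRET signal.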
HPGD inh: inhibitors of human 15-hydroxyprostaglandin dehydrogenase (HPGD); P15428; actives 4.3% (n = 150,000); Potency, µM, for inactives: at the top dose activity change, negative = inhibition, most hits filed as inhibitors; AID 894; purified HPGD, NADH fluorescence kinetic, PGE2 substrate; further: potency means the concentration at half of the fitted maximal effect
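NADH formation kinetics: reaction with 30 uM PGE2 and 1 mM NAD+ (final), 20 nM enzyme, Tris-HCl pH 8 with Tween 20, after 15 min compound preincubation at room temperature. Fluorescence change, last versus first of five reads.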
PNC inhibitor: inhibitors of perinucleolar compartment assembly. PC3M PTB-GFP, PNC prevalence imaging, 16 h; stronger effect = lower value. actives 3.1% (n = 140,000). activity change (PNC), negative = inhibition, % at 10 µM;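 active means readout at or below -70, meaning at least 70% loss of cells showing the perinucleolar compartment, a nuclear body marking cancer cells; inconclusive means readout between -30 and a set limit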;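 further: plate controls were DMSO wells for no effect and camptothecin positive control wells for full effect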
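Read-out is percentage of cells bearing a perinucleolar compartment, from automated 20x imaging of fixed, Hoechst-stained PC3M PTB-GFP cells. Cells were seeded 4 h, then exposed 16 h to compound (23 nl of library stock) in duplicate plates.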
ALDH1A1 inh: ALDH1A1 (human) enzyme inhibition; actives 7.3% (n = 220,000); AID 1030; P00352; Purified ALDH1A1, NADH fluorescence, propionaldehyde substrate; Potency, µM (series often up to 75.3 µM), for inactives: top-dose activity, negative = inhibition, most hits filed as inhibitors;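 further: potency means the concentration at half of the fitted maximal effect; plate controls were no enzyme wells and a reference inhibitor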
IMPase Li cell: IMPase inhibition in cells with lithium potentiation | CHO-M1 cells, IP1 TR-FRET (IP-One), carbachol + lithium | Potency, µM (highest dose often 59.4 µM), for the others: top-dose activity, negative = IMPase inhibition, hits mostly inhibitors | actives 0.35% (n = 210,000) | AID 1457; active means well fitted curve in the direction sought with a large enough effect; inconclusive means small, poorly fitted or top-dose-only effect, or another doubt; inactive means no such curve, though single readings can be large; an effect the other way counts as inactive or inconclusive;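 further: IP1 builds up when IMPase is blocked and the TR-FRET signal falls; potency means the concentration at half of the fitted maximal effect; plate controls were basal vehicle for no effect and high inhibitor control for full effect; nearly all actives have a fitted effect of over 50% in size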
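Test compounds were applied to CHO-M1 cells previously cultured for 16–30 h at 2000 per well. A small lithium amount accompanied them; after 30 min at 37C, IP1 was quantified by TR-FRET.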
ALOX12 inhib: inhibitors of human 12-lipoxygenase (ALOX12); purified 12-hLO, xylenol orange hydroperoxide absorbance; actives 0.12% (n = 150,000); P18054; Potency, µM (highest dose often 57.1 µM), without a hit: at the top dose activity change, negative = inhibition, most hits filed as inhibitors; active means well fitted curve in the direction sought with a large enough effect; inconclusive means small, poorly fitted or top-dose-only effect, or another doubt; inactive means no such curve, though single readings can be large; an effect the other way counts as inactive or inconclusive; further: potency means the concentration at half of the fitted maximal effect; nearly all actives have a fitted effect of over 55% in size
Target sequence (P18054 whole entry, looked up): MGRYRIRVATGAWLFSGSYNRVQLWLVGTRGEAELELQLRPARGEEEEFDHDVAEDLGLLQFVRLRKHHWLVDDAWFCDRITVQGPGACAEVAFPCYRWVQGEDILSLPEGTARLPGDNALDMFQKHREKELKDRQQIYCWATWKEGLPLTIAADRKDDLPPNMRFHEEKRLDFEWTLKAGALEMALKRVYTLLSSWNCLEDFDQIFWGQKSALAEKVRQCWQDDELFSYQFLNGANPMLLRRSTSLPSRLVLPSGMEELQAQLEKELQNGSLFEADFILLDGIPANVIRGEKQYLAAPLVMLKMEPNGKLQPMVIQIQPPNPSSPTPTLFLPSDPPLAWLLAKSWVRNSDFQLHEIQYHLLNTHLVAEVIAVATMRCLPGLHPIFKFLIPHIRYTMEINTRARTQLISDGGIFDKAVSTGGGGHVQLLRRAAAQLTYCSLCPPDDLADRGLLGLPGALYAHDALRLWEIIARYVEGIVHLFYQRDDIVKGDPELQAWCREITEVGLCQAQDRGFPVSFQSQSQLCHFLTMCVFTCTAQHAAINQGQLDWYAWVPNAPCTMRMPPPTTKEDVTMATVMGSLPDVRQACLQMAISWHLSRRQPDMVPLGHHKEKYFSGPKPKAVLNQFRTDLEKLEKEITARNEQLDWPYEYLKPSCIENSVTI
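Purified human 12hLO (150 nM), preincubated 15 min with compound, then 40 uM arachidonic acid for 30 min, room temperature, Hepes pH 7.0 with 0.01% Triton X-100. Hydroperoxide detected by ferrous iron/xylenol orange; 573/405 nm absorbance ratio gives reaction progress.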
Numbers without * were called inactive; ? = inconclusive; nt = no result shown; ! = not confirmed by another sample; [ ] = remark or other dose. Shown are actives, neighbours in structure and some others; about 11% of the full set was active somewhere. Unless noted, the call rests on the fitted dose curve; in most records, active means well fitted inhibition curve with a large enough effect (not every such curve was filed as active); inconclusive means small, poorly fitted or top-dose-only effect, or another doubt; inactive means no such curve, though single readings can be large or run the other way. Unless noted, on the % scale 0 is the no-effect control and ±100 the full control effect.

SMILES	IMPase inh	HPGD inh	PNC inhibitor	ALDH1A1 inh	IMPase Li cell	ALOX12 inhib
CC[C@@]1(O)C(=O)OCc2c1cc1n(c2=O)Cc2cc3c(O)cccc3nc2-1	nt	nt	nt	?	8.9µM*	nt
CCCC(C)n1[nH]c(=O)c2c1NC(=O)CSC2c1ccc(OC)cc1 (configuration not stated)	8	-2%	3	6%	8%[38.3 µM]	2%
O=c1[nH]c(=S)[nH]c(O)c1N=Nc1ccc(SC(F)F)cc1	nt	nt	nt	20µM*	nt	nt
C=CCn1c(O)c(C(C)=Nc2ccc(N(CC)CC)cc2)c(=O)[nH]c1=O	11	-24%	-3	?	38%[38.3 µM]	-1%
CC(C)(O)C1O[C@H]2CC[C@@]3(C)[C@@](O)(CC[C@H]4Cc5c([nH]c6ccccc56)[C@@]43C)C2=CC1=O (some centres not stated)	nt	nt	nt	-7%	20%	nt
Nc1nc(N)c(Cn2ccnc2)c(=O)[nH]1	nt	3%	nt	0%[13.5 µM]	-1%	-1%[11.4 µM]
O=C(O)[C@H]1C[C@@H]1[C@H](NP(=O)(c1ccccc1)c1ccccc1)c1ccccc1	nt	-4%	-82*	-9%	5%	-1%
Cc1c(C(=O)NCCC2=CCCCC2)oc2ccc(S(=O)(=O)N3CCC4(CC3)OCCO4)cc12	10	-18%	?	22µM*	23%	-8%
N[C@H](Cc1c[nH]c2ccccc12)P(=O)(O)O	nt	-6%	nt	12%[13.5 µM]	-6%	1%[11.4 µM]
COC(=O)c1ccc(N2CCN(C)CC2)c([N+](=O)[O-])c1	nt	nt	nt	-5%	5%	nt
COc1cccc(N2CCN(Cc3ccc(Cl)cc3)CC2)c1	6	-14%	8	10µM*	13%[38.3 µM]	0%
CCN(CC)c1ncnc2c1ncn2[C@@H]1O[C@@H](COP(=O)(O)OP(=O)(O)C(Br)(Br)P(=O)(O)O)[C@H](O)[C@@H]1O	-3	nt	nt	nt	nt	-5%
CN1C(=O)C(=Cc2ccc(N3CCCCC3)o2)C(=O)N(C)C1=S	-2	-23%	-100*	14µM*	10%[38.3 µM]	-2%
O=C(c1ccc2nc(-c3ccco3)c(-c3ccco3)nc2c1)N1CCC2(CC1)OCCO2	17	?	7	?	11%	-3%
C=CC(=O)OC	nt	1%	nt	13%	-1%	-2%
CCCN1CCO[C@@H]2c3cc(O)ccc3OC[C@@H]21	-4	?	nt	?	14%	5%
O=C(Cl)c1ccccc1F	nt	-14%	nt	?	-10%	1%
CCCC[N+]1(C)[C@@H]2CC(OC(=O)[C@@H](CO)c3ccccc3)C[C@H]1[C@H]1O[C@H]12 (some centres not stated)	19	nt	nt	nt	nt	-3%
C#CCO	nt	-2%	nt	22µM*	-5%	-1%
COC[C@]12CN(C=O)C3C4C(OC)C1[C@@]3(C1CC3(O)C(OC)C(O)C4(OC(C)=O)C1C3OC(=O)c1ccccc1)[C@@H](OC)CC2O (some centres not stated)	nt	-13%	nt	-3%	-3%	3%
C[Se]C[C@H](N)C(=O)O	nt	4%	nt	?	-8%	nt
Oc1ccc(/C=N/NP(=S)(c2ccccc2)c2ccccc2)c(O)c1O	6	22µM*	38	11µM*	32%[38.3 µM]	?
O=C(O)c1ccccc1Nc1cccc(C(F)(F)F)c1	-5[20.6 µM]	28µM*!	16	9%	-1%	-12%
O=C1CC(=O)N(c2ccc(Cl)cc2Cl)C(=O)N1	-7	-10%	-127*	7%	-4%[38.3 µM]	?
CCOC(=O)Cc1[nH]nc2c1C(c1ccoc1)C(C#N)=C(N)O2 (configuration not stated)	5	-27%	?	?	12%[38.3 µM]	-8%
SMILES	IMPase inh	HPGD inh	PNC inhibitor	ALDH1A1 inh	IMPase Li cell	ALOX12 inhib
COc1ccc(N2C(=O)/C(=C/C=C/c3ccccc3[N+](=O)[O-])C(=O)NC2=S)cc1	nt	nt	nt	8.9µM*	4%	nt
C[C@H]1CC[C@@H]2[C@@H](C)[C@H]3[C@H](C[C@H]4[C@@H]5CC=C6CC(O[C@@H]7O[C@H](CO)[C@H](O)[C@H](O[C@@H]8O[C@H](CO)[C@@H](O)[C@H](O)[C@H]8O)[C@H]7O[C@H]7O[C@@H](C)[C@H](O)[C@@H](O)[C@H]7O)CC[C@]6(C)[C@H]5CC[C@]34C)N2C1 (some centres not stated)	nt	-4%	nt	22µM*	38%	-4%
N#CSCSC#N	nt	6.3µM*	nt	0.11µM*	40%	-11%
Cc1cc(C)cc(N2C(=O)NC(=O)/C(=C\c3cccn3-c3ccc(Cl)cc3)C2=O)c1	-5	?	?	?	35%[38.3 µM]	?
Oc1ccc(Cl)cc1Cc1cc(Cl)ccc1O	nt	14µM*!	-1	12%	-2%	?
COc1ccc(CN2C(=O)NC(=O)/C(=C/c3ccc([N+](=O)[O-])s3)C2=O)cc1	nt	nt	nt	4µM*	nt	nt
O=c1[nH]cc(F)c(=O)[nH]1	-3	-4%	-115*	3%	-6%	0%
C[C@H](NC(C)(C)C)C(=O)c1cccc(Cl)c1	1[20.6 µM]	-3%	nt	?	4%	5%[25.6 µM]
CN1[C@H](CC(=O)c2ccccc2)CCC[C@H]1C[C@@H](O)c1ccccc1	5	-5%	nt	4%	19%	-3%
COc1cc2c(cc1OC)[C@@]13CCN4C=C5CCO[C@H]6CC(=O)N2[C@@H]1C6[C@H]5C[C@H]43 (some centres not stated)	nt	-9%	nt	11%[13.5 µM]	-2%	nt
COc1ccc(N2C(=O)CS(=O)C(c3ccccc3)C2=O)cc1 (configuration not stated)	nt	nt	nt	1.1µM*	3%	nt
Cc1ccc(N2C(=O)/C(=C/c3ccc(CN(CCC#N)S(C)(=O)=O)o3)C(=O)NC2=S)cc1	-1	22µM*	22	22µM*	1%[38.3 µM]	?
CCCCC/C=C\C/C=C\C/C=C\C/C=C\CCCC(=O)NCCCl	nt	?	nt	?	3%	?
CC(=O)c1ccc(Oc2ccc(C(=O)c3ccc(C)c(C)c3)cc2[N+](=O)[O-])cc1	nt	7.1µM*	?	0.79µM*	1%	3%
CC(=O)c1cn(Cc2ccccc2C#N)c2ccccc12	nt	nt	nt	25µM*	?	nt
COc1ccccc1-n1c(-c2ccoc2)nc2ccccc2c1=O	-1	-11%	2	?	0%[38.3 µM]	0%
CC(C)CCn1c(N2CCN(c3cccc(Cl)c3)CC2)nc2c1c(=O)[nH]c(=O)n2C	10	-5%	42	5%	34%	-2%
O=P(O)(O)CCP(=O)(O)O	nt	-6%	nt	1%[13.5 µM]	-7%	1%[11.4 µM]
COc1ccc(CN2C(=O)NC(=O)/C(=C\c3ccco3)C2=O)cc1	nt	nt	nt	?	17%	nt
CC(C)[C@@H](Br)C(=O)NCC(=O)O	nt	-3%	nt	-1%[13.5 µM]	6%	3%[11.4 µM]
C=CCN1C(=O)/C(=C/c2ccc(N3CCOCC3)o2)C(=O)NC1=S	nt	28µM*	50	-6%	-4%	-9%
COP(=O)(OC)[C@@H](O)C(Cl)(Cl)Cl	5[20.6 µM]	-10%	nt	7%[20.9 µM]	-3%	-1%[25.6 µM]
N[C@@H](Cc1cc(O)c(O)cc1O)C(=O)O	-3	nt	nt	nt	nt	-18%
Cc1oc2ccc(OC(=O)N3CCOCC3)cc2c1C(=O)OC(C)C	13	-9%	2	4µM*	4%[38.3 µM]	-2%
Cc1nc2cc([N+](=O)[O-])ccc2c(=O)n1-c1ccccc1[N+](=O)[O-]	nt	nt	nt	32µM*	5%	nt
O=[N+]([O-])c1ccc(O[C@@H]2O[C@H](CO)[C@@H](O)[C@H](O)[C@H]2F)c([N+](=O)[O-])c1	nt	-11%	nt	?	-3%	nt
